Assay results as given in PubChem BioAssay (NCATS).
Records with an inconclusive call do not appear. Where a call stands in place of a potency, no number is given. Calls of active or inactive are those of the source. Calls follow the shape of the dose curve; as a rule, active = well fitted curve in the direction sought with a large enough effect; inconclusive = small, poorly fitted or top-dose-only effect, or another doubt; inactive = no such curve, though single readings can be large; an effect the other way counts as inactive or inconclusive.

How the values were obtained:
[1] = molecular target: Aldehyde dehydrogenase, mitochondrial (Homo sapiens) (UniProt P05091); test: qHTS for Inhibitors of the Aldehyde Dehydrogenase Family (ALDH2) Primary screen (AID 2061308); also: nearly all actives have a fitted effect of over 55% in size
[2] = molecular target: Retinaldehyde dehydrogenase 3 (Homo sapiens) (UniProt P47895); test: qHTS for Inhibitors of the Aldehyde Dehydrogenase Family (ALDH1A3) Primary screen (AID 2061315)

Row | SMILES | Potency [1] | Potency [2]
1 | COc1cc(Cn2ncc3c4sc(C)cc4n(C)c3c2=O)cc(OC)c1 | inactive | inactive
2 | CC(=O)Nc1ccc(S(=O)(=O)N2CCN(S(=O)(=O)c3c(F)cccc3F)CC2)cc1 | inactive | inactive
3 | CCOc1ccc(NC(=O)c2ccc(-c3nc4ccccc4[nH]3)cc2)cc1Cl | inactive | inactive
4 | Cc1ccc(S(=O)(=O)Nc2cnccc2C(=O)Nc2ccc(-c3nn[nH]n3)cc2)cc1 | inactive | inactive
5 | Cc1ccc(C(=O)Nc2ccccc2C(=O)Nc2nc(-c3ccccc3)cs2)cc1 | inactive | inactive
6 | O=C(O)c1ccc(-c2cccc(-c3nn4c(=O)cc(N5CCNCC5)nc4s3)c2)cc1 | inactive | inactive
7 | O=C1CCc2cc(S(=O)(=O)Nc3ccc(Cl)cc3)ccc2N1 | inactive | inactive
8 | Cc1cccc(-n2cnc3cc(C(=O)N4CCCCC4)ccc32)c1 | inactive | inactive
9 | CCC/C=C\C=C/CCc1cc(O)c([C@@H]2O[C@H](CO)[C@@H](O)[C@H](O)[C@H]2O)c(O)c1C(=O)OC | inactive | inactive
10 | CCCCN(C)C(=O)Cn1nc(-c2cccc(C)c2)ccc1=O | inactive | inactive
11 | C[C@@H]1CN(S(=O)(=O)c2c(F)cccc2F)CCN1S(=O)(=O)c1ccc2c(c1)OCCO2 | inactive | inactive
12 | O=C(NCc1nnc(-c2cc3ccccc3[nH]2)s1)c1ccccc1 | inactive | inactive
13 | O=C(Cn1cc(CNCc2ccccc2)nn1)Nc1cc(C(F)(F)F)ccc1Cl | inactive | inactive
14 | Cc1cc(NS(=O)(=O)c2ccc(NC(=O)CCc3ccc(Cl)c(Cl)c3)cc2)no1 | inactive | inactive
15 | O=S(=O)(Nc1nccs1)c1ccc(Nc2nc(-c3ccccc3)cs2)cc1 | inactive | inactive
16 | O=C1CCCC2=C1C(c1cccc(F)c1)N=C(Nc1nc3ccccc3o1)N2 (stereo not drawn) | inactive | inactive
17 | COc1ccc(NC(=O)c2cccnc2C)cc1S(=O)(=O)Nc1ccc(Br)cc1 | inactive | inactive
18 | Cn1c2ccsc2c2ncn(Cc3ccccc3F)c(=O)c21 | inactive | inactive
19 | S=C(NCCCc1cnc[nH]1)NCCCN(Cc1ccc(Cl)cc1)c1ccc(Br)cn1 | inactive | inactive
20 | O=C1CCCC2=C1C(c1ccccc1C(F)(F)F)N=C(Nc1nc3ccccc3o1)N2 (stereo not drawn) | inactive | inactive
21 | Cc1ccc(-c2cc(C(=O)Nc3ccc(S(=O)(=O)NCc4nccs4)cc3)c3ccccc3n2)cc1C | inactive | inactive
22 | S=C(NCCCc1cnc[nH]1)NCCCN(Cc1ccc(Cl)c(Cl)c1)c1ccc(Br)cn1 | inactive | inactive

Row | SMILES | Potency [1] | Potency [2]
23 | O=c1[nH]c(CCl)nc2sc3c(c12)CCCC3 | inactive | inactive
24 | O=C(Nc1ncc(Cc2ccc(C(F)(F)F)cc2)s1)c1cccc(-c2ccccc2)c1 | inactive | inactive
25 | N/C(=N\c1nnc(-c2ccncc2)s1)Nc1ccc(Cl)c(Cl)c1 | inactive | inactive
26 | O=[S+]([O-])(c1c(F)cccc1F)N1CCN([S+](=O)([O-])c2c(F)c(F)c(F)c(F)c2F)CC1 | inactive | inactive
27 | Cc1ccc(S(=O)(=O)Nc2cnccc2C(=O)Nc2nc(-c3cccc(F)c3)cs2)cc1 | inactive | inactive
28 | CCOc1ccc(CCNC(=O)c2cc3ccccc3o2)cc1OCC | inactive | inactive
29 | Cc1ccc(S(=O)(=O)Nc2cnccc2C(=O)Nc2nc(-c3ccccc3Cl)cs2)cc1 | inactive | inactive
30 | CCCCNc1nc(C)nc2c1nc(-c1ccccc1)n2CC(C)(C)CN(C)C | inactive | inactive
31 | CCn1cnc2c(Nc3cc(F)cc(F)c3)nc(C(=O)COc3c(F)c(F)cc(F)c3F)nc21 | inactive | inactive
32 | O=C1CCCC2=C1C(c1[nH]ncc1Cl)N=C(Nc1nccs1)N2 (stereo not drawn) | inactive | inactive
33 | COCCN(CCOC)c1nc(C)nc2c1nc(-c1ccccc1)n2CCN1CCCC1 | inactive | inactive
34 | Cc1cccc(-c2ccc(=O)n(CC(=O)NCCc3ccccc3)n2)c1 | inactive | inactive
35 | COc1ccc(C2=Nn3c(nnc3-c3ccccc3F)SC2)cc1OC1CCCC1 | inactive | inactive
36 | COc1cc(NS(=O)(=O)c2ccc3ccccc3c2)c2ncccc2c1 | inactive | inactive
37 | O=S(=O)(Nc1cnc2ccccc2c1)c1ccc(NCc2cccc(Cl)c2O)cc1 | inactive | inactive
38 | Cn1nnnc1Sc1ncnc2scc(-c3ccccc3C#N)c12 | inactive | inactive
39 | O=C(Nc1ncc(Cc2ccc(C(F)(F)F)cc2)s1)c1ccc(-c2cccnc2)o1 | inactive | inactive
40 | O=C1Nc2ccccc2/C1=C\c1ccc(O)cc1 | inactive | inactive
41 | N#CN1CCC(NC(=O)c2ccc(C(F)(F)F)cc2)CC1 | inactive | inactive
42 | Cc1ccc(OCCn2c(CCNC(=O)/C=C/c3ccccc3)nc3ccccc32)cc1 | inactive | inactive
43 | Cc1ccc(NS(=O)(=O)c2ccc3c(c2)CCC(=O)N3)cc1 | inactive | inactive
44 | Cc1cc2c(s1)c1cnn(Cc3ccc(Cl)cc3)c(=O)c1n2C | inactive | inactive

Row | SMILES | Potency [1] | Potency [2]
45 | Cc1cc2c(s1)c1cnn(Cc3c(F)ccc(C)c3Cl)c(=O)c1n2C | inactive | inactive
46 | O=C(Nc1ccc(S(=O)(=O)Nc2nccs2)cc1)C1CC(OCc2ccccc2)C1 (stereo not drawn) | inactive | inactive
47 | FC(F)(F)c1cccc(CSc2nc3ncc(Br)cc3[nH]2)c1 | inactive | inactive
48 | Cc1cccc(CNc2ccnc(-c3cc(C(F)(F)F)cc(C(F)(F)F)c3)n2)c1 | inactive | inactive
49 | O=[S+]([O-])(c1c(F)cccc1F)N1CCN([S+](=O)([O-])c2csc3ccccc23)CC1 | inactive | inactive
50 | CCOC(=O)C1CCN(C(=O)C(C)(C)NC(=O)Nc2ccc3ccccc3c2)CC1 | inactive | inactive
51 | O=C1CCCc2cc(S(=O)(=O)Nc3cnccc3C(=O)Nc3nc(-c4ccccc4)cs3)ccc2N1 | inactive | inactive
52 | COc1cc(Cl)ccc1C(=O)Nc1nc(-c2ccccc2)cs1 | inactive | inactive
53 | O=C(NCc1ccccc1)n1cc(P(=S)(c2ccccc2)c2ccccc2)c2ccccc21 | inactive | inactive
54 | Cc1cc2c(s1)c1cnn(Cc3cc(F)c(F)cc3F)c(=O)c1n2C | inactive | inactive
55 | CCCn1c(-c2ccc(F)cc2)nc2c(NC3CCN(Cc4ccccc4)C3)nc(C)nc21 (stereo not drawn) | inactive | inactive
56 | COc1cc(OC)cc(-c2nnc3n2N=C(c2ccccc2OC)CS3)c1 | inactive | inactive
57 | COC(=O)c1ccc(Cn2ncc3c4sc(C)cc4n(C)c3c2=O)cc1 | inactive | inactive
58 | C=CCNc1oc(-c2cccnc2)nc1C#N | inactive | inactive
59 | Cc1ccccc1C(=O)N1CCc2cc(-c3ccnc(NC(=O)Cc4ccccc4)n3)ccc21 | inactive | inactive
60 | COc1ccccc1NS(=O)(=O)c1ccc2c(c1)CCC(=O)N2 | inactive | inactive
61 | Cc1c(Cl)cccc1S(=O)(=O)Nc1nc(NCCc2ccccc2)nc2c1CN(Cc1ccccc1)CC2 | inactive | inactive
62 | Cc1cc(C)nc(NC(=S)N2CCN(c3cc(C(F)(F)F)nc(C)n3)CC2)c1 | inactive | inactive
63 | O=C1CCCC2=C1C(c1[nH]ncc1Cl)N=C(Nc1cccnc1)N2 (stereo not drawn) | inactive | inactive
64 | CC(C)Oc1cccc(-c2ccnc(N3CCC(C(N)=O)CC3)n2)c1 | inactive | inactive
